Test [1] can be described thus: Her2 expression decrease, cell viability multiplex – SKBR3 breast tumor cells, AlphaScreen, ATP viability, primary screen (AID 461;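 active = Her2 level under about 52% in both replicate screens, with viability over 70% of control, limit read from the data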;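 as to Her2 level: lower value means less Her2 protein in the cells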;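 as to viability: percent of carrier control wells set as 100% viability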). The settings on record: SKBR3 Her2 protein level, 18-24 h, measured here: SKBR3 viability, ATP luminescence, at 10 µM. For orientation: Bead proximity is the source of the signal in Alpha formats.
The target of test [2] is Receptor tyrosine-protein kinase erbB-2 (Homo sapiens) (UniProt P04626). The test is described as above. The settings on record: 18-24 h, at 10 µM, stronger effect = lower value.
Chain of Receptor tyrosine-protein kinase erbB-2 (Homo sapiens) (P04626 whole entry, looked up): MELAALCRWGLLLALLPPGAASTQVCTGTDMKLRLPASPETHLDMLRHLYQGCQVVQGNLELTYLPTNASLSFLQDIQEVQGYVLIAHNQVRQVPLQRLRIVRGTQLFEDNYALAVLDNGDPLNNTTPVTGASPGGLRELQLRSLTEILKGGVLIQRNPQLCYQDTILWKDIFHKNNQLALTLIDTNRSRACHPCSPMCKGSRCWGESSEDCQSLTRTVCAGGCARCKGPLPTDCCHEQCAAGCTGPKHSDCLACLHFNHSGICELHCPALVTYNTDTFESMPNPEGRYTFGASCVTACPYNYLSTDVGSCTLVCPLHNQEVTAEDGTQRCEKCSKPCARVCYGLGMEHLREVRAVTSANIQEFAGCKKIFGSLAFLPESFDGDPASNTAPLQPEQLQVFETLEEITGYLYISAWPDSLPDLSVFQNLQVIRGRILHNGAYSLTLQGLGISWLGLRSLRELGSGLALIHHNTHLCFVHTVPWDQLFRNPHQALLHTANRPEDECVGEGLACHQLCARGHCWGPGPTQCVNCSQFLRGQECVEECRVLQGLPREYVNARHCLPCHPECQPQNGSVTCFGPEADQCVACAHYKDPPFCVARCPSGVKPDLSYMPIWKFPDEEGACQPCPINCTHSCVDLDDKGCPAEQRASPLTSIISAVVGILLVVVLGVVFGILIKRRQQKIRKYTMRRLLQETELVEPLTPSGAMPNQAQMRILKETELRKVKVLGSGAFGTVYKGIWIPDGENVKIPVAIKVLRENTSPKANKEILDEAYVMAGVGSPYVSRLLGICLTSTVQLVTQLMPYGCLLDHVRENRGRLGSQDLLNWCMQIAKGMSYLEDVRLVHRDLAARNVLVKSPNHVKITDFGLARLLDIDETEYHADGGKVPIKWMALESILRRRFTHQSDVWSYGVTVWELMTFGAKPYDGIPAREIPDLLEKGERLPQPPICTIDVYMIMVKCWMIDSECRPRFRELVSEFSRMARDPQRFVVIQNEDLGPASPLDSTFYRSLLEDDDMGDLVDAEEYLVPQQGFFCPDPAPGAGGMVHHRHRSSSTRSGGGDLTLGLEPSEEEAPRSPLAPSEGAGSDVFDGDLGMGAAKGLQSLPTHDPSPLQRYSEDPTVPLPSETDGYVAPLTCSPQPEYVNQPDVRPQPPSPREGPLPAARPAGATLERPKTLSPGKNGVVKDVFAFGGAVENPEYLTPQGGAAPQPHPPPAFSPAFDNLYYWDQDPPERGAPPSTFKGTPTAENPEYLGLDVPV
The nature of test [3]: reduced viability of SK-BR-3 breast cancer cells – cell-based, 24 h, human, pilot screen (AID 572;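 active = viability at or below 10% of carrier control in both of two separate runs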;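 also: compound exposure lasted between 18 and 24 h rather than exactly 24 h; 100% = carrier-treated control wells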). The settings on record: SK-BR-3 viability, CellTiter-Glo luminescence, at 10 µM, stronger effect = lower value. For orientation: Cellular ATP, detected with luciferase, serves as a proxy for viable cell number.
Test [4] in a line: HUVEC growth inhibition – cell-based, human, primary screen (AID 575;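 active = viability at or below 30% in both replicate assays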;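 also: 100% = median of untreated cell wells with 0.1% DMSO on each plate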). The settings on record: HUVEC proliferation, CellTiter-Glo luminescence, 72 h; at 10 µM; stronger effect = lower value.
Test [5] can be described thus: H69AR cell proliferation blockers – human, duplicate replicates, primary screen (AID 580;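 active = viability at or under a set limit in both replicates, limit being median viability minus 3 SD, cut at about 48% in these data, passing the limit was not always enough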;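 also: 100% = mean luminescence of untreated wells and 0% = no signal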). The settings on record: H69AR lung tumor cells viability, ATP luminescence, 72 h; at 10 µM; stronger effect = lower value.
Test [6] in a line: MRP1 drug-resistance reversers in H69AR cells – cell-based, doxorubicin co-treatment, pilot screen (AID 601). The settings on record: CellTiter-Glo, 72 h, at 10 µM; for differential viability (reversal): stronger effect = higher value.
A short description of test [7]: yeast transport mutant growth inhibition pilot in 384-well plates, post-Golgi transport modulator project (AID 636; in the data active = inhibition above about 31%). The settings on record: absorbance 615 nm, about 18 h, stronger effect = higher value.
The nature of test [8]: growth suppression of yeast trafficking mutant, preliminary HTS, modulators of trafficking downstream of Golgi apparatus project, 1536-format plate, OD 615 nm (AID 637; in the data active = inhibition above about 30%). The settings on record: yeast transport mutant growth, absorbance 615 nm, 18 h; stronger effect = higher value.
The nature of test [9]: S. cerevisiae growth inhibition in permissive medium (OD615), pilot counter-assay for S. cerevisiae lifespan shortening project, permissive growth control (AID 705;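 active = growth inhibition above 25% in both replicates, a cutoff set 3 SD above the mean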). The settings on record: OD615, 24 h, at 10 µM, stronger effect = higher value.
Test [10] can be described thus: S. cerevisiae growth inhibition in restrictive medium, OD615, pilot screen, restrictive growth control, yeast lifespan reduction project (AID 706;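 active = growth inhibition above a set limit, 3 SD over mean compound inhibition, in both replicates, cut at about 43% in these data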;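 also: modified DeaD lifespan yeast strain shifted to restrictive glucose medium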). The settings on record: OD615, 48 h, at 10 µM, stronger effect = higher value.
Test [11] is described as follows: doxorubicin toxicity protection in MRP-1 cells – H69AR cells, CellTiter-Glo, duplicate, MRP-1 activator project, pilot screen (AID 807;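 active = viability increase at or above a cutoff of the median across tested compounds plus 3 SD, cut at about 8.5% in these data, passing the limit was not always enough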;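 also: compound pretreatment 18-22 h then 72 h combined with doxorubicin; 0% = doxorubicin alone and 100% = vehicle without doxorubicin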). The settings on record: H69AR viability with doxorubicin, CellTiter-Glo luminescence; at 10 µM; stronger effect = higher value.
The nature of test [12]: viability of HCT116 without oncogenic beta-catenin – human colon tumor cells, pilot screen (AID 823;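 active = cell viability at or below a set limit in both duplicate runs, the limit being the all-compound median minus 4 SD, cut at about 23% in these data, passing the limit was not always enough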;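 also: 0% = wells killed by 20 µM Hyamine and 100% = untreated DMSO cell wells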). The settings on record: HCT116 beta-catenin knockout viability, CellTiter-Glo, 60 h; at 10 µM; stronger effect = lower value.
Test [13] in a line: viability of PTEN-null HCT116 cells – cell-based, HCT116 clonal line, CellTiter-Glo, pilot screen (AID 824;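 active = viability at or below 27.92% in each of two runs, the all-compound median minus 4 SD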;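 also: 0% = 20 µM Hyamine control and 100% = vehicle cell control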). The settings on record: HCT116 PTEN-deleted viability, 60 h, at 10 µM, stronger effect = lower value.
Test [14] can be described thus: RAM pathway blockade in budding yeast – dse1pr::URA3 reporter, 5-FOA selection, pilot screen (AID 869;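 active = inhibition over a set limit, the all-compound mean plus 3 SD, in both replicate runs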;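 also: 0% = DMSO wells with no growth and 100% = 10 µM 1-NA-PP1 with full growth; RAM network block rescues cells from 5-FOA so hits raise OD615 growth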). The settings on record: S. cerevisiae dse1pr::URA3 5-FOA growth, OD615, 2 d; at 10 µM; stronger effect = higher value; strain carries analog-sensitive mutant Cbk1 kinase.
Test [15] in a line: RAM signaling pathway blockade in yeast – S. cerevisiae, Pdr1DBD-CYC8 efflux-inhibited sensitized strain, primary screen (AID 1298;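 active = RAM network inhibition above 8.4% in each of two replicates, 3 SD over the compound average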;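 also: 0% = DMSO untreated cells without growth and 100% = 10 µM 1-NA-PP1 full growth; higher means more yeast growth rescued from 5-FOA killing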). The settings on record: S. cerevisiae cbk1-as DSE1-URA3 strain, 5-FOA growth OD615, 2 d; at 50 µM; stronger effect = higher value.
Where [16] appears, read: H69AR cells + 2 uM doxorubicin, measured here: viability with 2 uM doxorubicin, stronger effect = lower value.
Setting [17] is: H69AR cells, compound alone cytotoxicity.

Inconclusive results are not listed. Active and inactive are the calls of the source.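 The calls were made as follows, unless noted: active = viability loss from added drug above about 55%, and viability with drug at most 40%, in both replicates (limit read from the data, passing the limit was not always enough); inconclusive = both conditions met in only one replicate; inactive = neither replicate meets both conditions.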

One may read the viability as a read-out of living cells in per cent, often relative to untreated cells. As usually defined, the inhibition is the change of the read-out against control, counted positive when it falls.

With `Cc1ccccc1Cn1ccc(NC(=O)c2onc(C)c2Cl)n1`, the viability was 107% in test [1]; 107% (inactive) in [3]; 93.6% (inactive) in [4]; 100% (inactive) in test [5]; 83.6% in test [6] (setting [16]); 100% in test [6] (setting [17]). Moreover, the viability in test [12] was 103% (inactive); in test [13] it was 91.2% (inactive). In [2], the Her2 level was 106% (inactive). Besides, the differential viability (reversal) in test [6] (H69AR cells + 2 uM doxorubicin) was 16.8% (inactive). Further, the inhibition in test [7] is -4% (inactive); in [8], -4.17% (inactive); in [14], 1.72% (inactive). Besides, the values for the growth inhibition in test [9] and in [10] were -7.95% (inactive) and 2.75% (inactive), respectively. Besides, the viability increase in [11] is 4.68% (inactive). The RAM network inhibition in test [15] is 4.82% (inactive).
On to `O=c1[nH]c(SCc2ccc(F)cc2)nc2c1cnn2-c1ccc(F)cc1`, for which the viability in test [1] is 69%; in [3], 69% (inactive); in [4] it was 70.7% (inactive); in [5], 79.1% (inactive); in [6] (setting [16]), 40.8%; in test [6] (setting [17]) it was 79.1%. Also, the viability in test [12] is 39.8% (inactive); in [13], 51.5% (inactive). The Her2 level in [2] is 106% (inactive). Further, the differential viability (reversal) in test [6] (H69AR cells + 2 uM doxorubicin) was 38.2% (inactive). Also, the inhibition in test [7] is 1.87% (inactive); in [8] it was 12.3% (inactive); in [14], 1.02% (inactive). The growth inhibition was -5.11% (inactive) in [9] and -7.31% (inactive) in test [10]. In [11], the viability increase is -6.32% (inactive). The RAM network inhibition in test [15] was 4.01% (inactive).
In the case of `COCCNC(=O)CN1CCN(Cc2cccc(Cl)c2)C1=O`, the viability in test [1] is 102%; in test [3] it was 102% (inactive); in [4], 99.3% (inactive); in [5], 103% (inactive); in [6] (setting [16]) it was 85.4%; in test [6] (setting [17]), 103%. Moreover, the results for the viability in test [12] and in [13] were 102% (inactive) and 95.5% (inactive), respectively. In addition, in [2], the Her2 level is 112% (inactive). The differential viability (reversal) in test [6] (H69AR cells + 2 uM doxorubicin) is 17.5% (inactive). Besides, the inhibition in test [7] was -5.47% (inactive); in [8] it was -3.93% (inactive); in [14], 0.485% (inactive). The figures for the growth inhibition in test [9] and in test [10] were 6.16% (inactive) and 1.19% (inactive), respectively. Also, in test [11], the viability increase is -0.8% (inactive). For the same molecule, the RAM network inhibition in test [15] is -0.14% (inactive).
Take `Cc1nc2ccc(C(=O)c3ccccc3)cc2[nH]1`: the viability in test [1] is 102%; in test [3], 102% (inactive); in [4] it was 110% (inactive); in [5] it was 94.2% (inactive); in test [6] (setting [16]) it was 91.7%; in [6] (setting [17]) it was 94.2%. The viability in test [12] was 99.4% (inactive); in test [13], 100% (inactive). Further, the Her2 level in test [2] was 82% (inactive). For the same molecule, the differential viability (reversal) in test [6] (H69AR cells + 2 uM doxorubicin) is 2.49% (inactive). Moreover, the results for the inhibition in test [7], in [8] and in test [14] were -3.64% (inactive), 0.33% (inactive) and 1.42% (inactive), respectively. Besides, the growth inhibition in test [9] is -6.26% (inactive); in [10], 2.11% (inactive). The viability increase in test [11] was 0.26% (inactive). Also, the RAM network inhibition in test [15] is 5% (inactive).
Take `CCc1nnc(NC(=O)COC(=O)CN2C(=O)c3ccccc3C2=O)s1`: the viability is 104% in test [1]; 104% (inactive) in test [3]; 104% (inactive) in test [4]; 109% (inactive) in test [5]; 101% in test [6] (setting [16]); 109% in [6] (setting [17]). Also, the viability in [12] was 96.8% (inactive); in test [13], 89.8% (inactive). In addition, in test [2], the Her2 level was 101% (inactive). Further, the differential viability (reversal) in test [6] (H69AR cells + 2 uM doxorubicin) is 7.39% (inactive). The results for the inhibition in test [7], in test [8] and in [14] were -9.32% (inactive), -6.19% (inactive) and 0.785% (inactive), respectively. Further, the growth inhibition in test [9] was 2.25% (inactive); in test [10], 1.2% (inactive). Besides, the viability increase in test [11] is -1.95% (inactive). Besides, in test [15], the RAM network inhibition was 5.31% (inactive).
For `CCOC(=O)CN1CC23C=CC(O2)C(C(=O)Nc2ccc(OCC)cc2)C3C1=O` (configuration not stated), the viability in test [1] was 100%; in test [3] it was 100% (inactive); in test [4], 102% (inactive); in test [5], 96.4% (inactive); in test [6] (setting [16]) it was 89.2%; in [6] (setting [17]), 96.4%. In addition, the viability is 112% (inactive) in test [12] and 105% (inactive) in [13]. In addition, the Her2 level in [2] is 96% (inactive). Besides, in test [6] (H69AR cells + 2 uM doxorubicin), the differential viability (reversal) was 7.16% (inactive). In addition, the inhibition in test [7] is -4.53% (inactive); in [8], 0.49% (inactive); in test [14] it was 2.22% (inactive). Further, the growth inhibition is 17% (inactive) in [9] and 13.4% (inactive) in test [10]. Besides, the viability increase in test [11] was -0.57% (inactive). For the same molecule, in test [15], the RAM network inhibition was 0.21% (inactive).

The values are drawn from PubChem BioAssay.
